Results filed as inconclusive are left out. A call without a number means that no potency is given here. The source made the active and inactive calls. The call rests on the fitted dose curve. Positions of bridges follow the written chain, without caps; N, C: chain ends. Non-standard residues stand in square brackets, D forms with d. Residues, ends and D or L forms follow the SMILES beside them. *: point of attachment. X2 = CC[C@H](C)CCCCC(=O)*; Orn = NCCC[C@H](N)C(=O)O; Dab = NCC[C@H](N)C(=O)O; Mpa = O=C(O)CCS
Each compound was assayed on thyroid hormone receptor (rat, GH3 cells) (assay: qHTS assay to identify small molecule agonists of the thyroid receptor (TR) signaling pathway (AID 743066)). Settings: GH3.TRE-Luc cells, TR agonist luciferase, 24 h; series mostly up to 83.9 µM.

With O=C(O)c1cccc(/C=C2/C[C@@H]3[C@@H](/C=C/[C@@H](O)C4CCCCC4)[C@H](O)C[C@@H]3O2)c1 as the compound, how does the Potency read?
Its Potency is “inactive”.

CC1(C)S[C@@H]2[C@H](NC(=O)[C@H](N)c3ccccc3)C(=O)N2[C@H]1C(=O)OCOC(=O)[C@@H]1N2C(=O)C[C@H]2S(=O)(=O)C1(C)C was tested. Which Potency did it give?
The Potency was “inactive”.

For NCCC(=O)[N-][C@@H](Cc1cnc[nH]1)C(=O)O.[Zn], which Potency is on record?
The Potency was “inactive”.

With C#CCOc1ccc2c(C)cc(=O)oc2c1 as the compound, how does the Potency read?
The Potency was “inactive”.

OC[C@H]1O[C@@H](n2cnc3c2NC=NC[C@H]3O)C[C@@H]1O was tested. Which Potency did it give?
The Potency was “inactive”.

How did the Potency turn out when CCCC(=O)Nc1c(I)cc(I)c(CC(CC)C(=O)O)c1I (stereo not drawn) was run?
Its Potency is “inactive”.

With O=P(O)(O)OC(CO)CO as the compound, how does the Potency read?
Its Potency is “inactive”.

For CCCCCCCCCCCCCCCC(=O)O[C@@H]1[C@@H](O)[C@@H](O)[C@@H]([C@H](NC(=O)[C@@H]2C[C@@H](CCC)CN2C)[C@H](C)Cl)O[C@@H]1SC, which Potency is on record?
Its Potency is “inactive”.

With CC(=O)O[C@H]1C[C@@]2(C)[C@@H](C[C@@H](O)[C@H]3[C@@]4(C)CC[C@@H](O)[C@@H](C)[C@@H]4CC[C@@]32C)/C1=C(\CCC=C(C)C)C(=O)O as the compound, how does the Potency read?
Its Potency is “inactive”.

How did the Potency turn out when C[C@H](CSC(=O)c1ccccc1)C(=O)N1C[C@@H](Sc2ccccc2)C[C@H]1C(=O)O was run?
Its Potency is “inactive”.

How did the Potency turn out when O=S(O)CNc1ccc(S(=O)(=O)c2ccc(NCS(=O)O)cc2)cc1 was run?
The Potency was “inactive”.

CC(=O)O[C@H]1C[C@@H]2CC[C@@H]3[C@H](CC[C@@]4(C)[C@H]3C[C@H](N3CC[N+](C)(C)CC3)[C@@H]4OC(C)=O)[C@@]2(C)C[C@@H]1N1CC[N+](C)(C)CC1 was tested. Which Potency did it give?
Its Potency is “inactive”.

How did the Potency turn out when O=C1O[C@H]2[C@H](O)[C@@H]1OC(O)[C@H]2O (stereo partly drawn) was run?
Its Potency is “inactive”.

Which Potency does the source give for CC(=O)Nc1ccc(NC(=S)NC(=O)c2ccc(C(C)(C)C)cc2)cc1 here?
Its Potency is “inactive”.

With CC[C@H]1OC(=O)[C@H](C)[C@@H](O[C@H]2C[C@@](C)(OC)[C@@H](O)[C@H](C)O2)[C@H](C)[C@@H](O[C@@H]2O[C@H](C)C[C@H](N(C)C)[C@H]2O)[C@](C)(O)C[C@@H](C)[C@@H]2N[C@@H](COCCOC)O[C@@H]([C@H]2C)[C@]1(C)O as the compound, how does the Potency read?
Its Potency is “inactive”.

How did the Potency turn out when Cn1c(=O)c2c(ncn2CCOC(=O)C(C)(C)Oc2ccc(Cl)cc2)n(C)c1=O was run?
The Potency was “inactive”.

With O=C(O)c1ccc(OCCn2ccnc2)cc1 as the compound, how does the Potency read?
The Potency was “inactive”.

With CO[C@@H]1[C@@H](O[C@@H]2O[C@H](C)[C@@H](O[C@H]3C[C@@](C)(O)[C@@H](OC(=O)CC(C)C)[C@H](C)O3)[C@H](N(C)C)[C@H]2O)[C@@H](CC=O)C[C@@H](C)[C@@H](O)/C=C/C=C/C[C@@H](C)OC(=O)C[C@H]1O as the compound, how does the Potency read?
The Potency was “inactive”.

How did the Potency turn out when CCN(CC)CCOc1ccc2nc(N(C)C)sc2c1 was run?
The Potency was “inactive”.

COc1cc([C@@H]2c3cc4c(cc3C(O[C@@H]3O[C@@H]5COC(c6cccs6)O[C@H]5[C@H](O)[C@H]3O)C3COC(=O)[C@@H]32)OCO4)cc(OC)c1O (stereo partly drawn) was tested. Which Potency did it give?
Its Potency is “inactive”.

Which Potency does the source give for COCC1=C(C(=O)OC(C)OC(=O)OC(C)C)N2C(=O)[C@@H](NC(=O)/C(=N\OC)c3csc(N)n3)[C@H]2SC1 (stereo partly drawn) here?
The Potency was “inactive”.

Cc1cccc(C)c1Nc1ncccc1C(=O)O was tested. Which Potency did it give?
The Potency was “inactive”.

With CC1=C(/C=C/C(C)=C/C=C/C(C)=C/C=C/C=C(C)/C=C/C=C(C)/C=C/C2=C(C)C(=O)CCC2(C)C)C(C)(C)CCC1=O as the compound, how does the Potency read?
The Potency was “inactive”.

Which Potency does the source give for CCC(=O)O[C@]1(C(=O)CCl)[C@@H](C)C[C@H]2[C@@H]3C[C@H](F)C4=CC(=O)C=C[C@]4(C)[C@@]3(F)[C@@H](O)C[C@@]21C here?
The Potency was “inactive”.

With O=C1C(=O)c2ncccc2-c2cccnc21 as the compound, how does the Potency read?
The Potency was “inactive”.

With CC[C@H](C)CCCCC(=O)N[C@@H](CCN)C(=O)N[C@H](C(=O)N[C@@H](CCN)C(=O)N[C@H]1CCNC(=O)[C@H]([C@@H](C)O)NC(=O)[C@H](CCN)NC(=O)[C@H](CCN)NC(=O)[C@H](CC(C)C)NC(=O)[C@@H](CC(C)C)NC(=O)[C@H](CCN)NC1=O)[C@@H](C)O (X2-[Dab]T[Dab][Dab][Dab][dL]L[Dab][Dab]T; lactam 4-C) as the compound, how does the Potency read?
Its Potency is “inactive”.

Which Potency does the source give for O=C(NCCNCC(O)COc1ccc(O)cc1)N1CCOCC1 (stereo not drawn) here?
The Potency was “inactive”.

Which Potency does the source give for CCOc1ccc(C[C@H]2NC(=O)CCSSC[C@@H](C(=O)N3CCC[C@H]3C(=O)N[C@@H](CCCN)C(=O)NCC(N)=O)NC(=O)[C@H](CC(N)=O)NC(=O)[C@H]([C@@H](C)O)NC(=O)[C@H]([C@@H](C)CC)NC2=O)cc1 ([Mpa][dY](Et)ITNCP[Orn]G-NH2; disulfide 1-6) here?
Its Potency is “inactive”.

CC(C)CN(C[C@@H](O)[C@H](Cc1ccccc1)NC(=O)O[C@H]1CO[C@H]2OCC[C@H]21)S(=O)(=O)c1ccc(N)cc1 was tested. Which Potency did it give?
The Potency was “inactive”.

With CCCCCCCCCCCCCCCCCC(=O)OCC(C)O (stereo not drawn) as the compound, how does the Potency read?
The Potency was “inactive”.

CC(=O)O[C@H]1C(=O)[C@@]2(C)[C@H]([C@H](OC(=O)c3ccccc3)[C@]3(O)C[C@H](OC(=O)[C@H](O)[C@@H](NC(=O)c4ccccc4)c4ccccc4)C(C)=C1C3(C)C)[C@]1(OC(C)=O)CO[C@@H]1C[C@@H]2O was tested. Which Potency did it give?
The Potency was “inactive”.

CCC(=O)NS(=O)(=O)c1ccc(-c2c(-c3ccccc3)noc2C)cc1 was tested. Which Potency did it give?
Its Potency is “inactive”.

For CN(C(=O)CO)c1c(I)c(C(=O)NCC(O)CO)c(I)c(C(=O)NCC(O)CO)c1I (stereo not drawn), which Potency is on record?
Its Potency is “inactive”.

Source: PubChem BioAssay (Tox21)
